The values below come from PubChem BioAssay (NCI).

Assay [1] is described as follows: NCI Yeast Anticancer Drug Screen. Data for the mec2-1 strain (AID 157). Conditions: S. cerevisiae mec2-1 strain, active compounds read high. An outline of the steps:
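Each compound was tested on mec2-1 yeast, a strain altered in DNA damage repair or cell cycle control. Growth inhibition is reported relative to vehicle.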

Assay [2] in a line: NCI Yeast Anticancer Drug Screen. Data for the sgs1 mgt1 strain (AID 161).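 Note: 0% = growth of cultures given vehicle only.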 Conditions: S. cerevisiae sgs1 mgt1 strain, active compounds read high. Summed up:
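Inhibition of yeast growth, normalised to vehicle-treated controls, is reported for a strain bearing genetic alterations in DNA damage repair.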

Assay [3] is described as follows: NCI Yeast Anticancer Drug Screen. Data for the cln2 rad14 strain (AID 165).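 Note: 0% = growth equal to vehicle treated cultures.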 Conditions: S. cerevisiae cln2 rad14 strain, active compounds read high. Summed up: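 Test compounds were added to cln2 rad14 yeast cultures; inhibition of growth was then determined by comparison with vehicle treatment.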
Assay [4] in a line: NCI Yeast Anticancer Drug Screen. Data for the bub3 strain (AID 167). Conditions: S. cerevisiae bub3 mutant strain, active compounds read high. Summed up:
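Steps: expose the mutant yeast strain to compound; grow alongside vehicle-treated cultures; measure growth; express inhibition against the vehicle cultures.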

Assay [5] can be described thus: NCI Yeast Anticancer Drug Screen. Data for the mlh1 rad18 strain (AID 175). Conditions: S. cerevisiae mlh1 rad18 strain growth inhibition, active compounds read high. An outline of the steps: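 Inhibition values reflect reduced growth of mutant yeast versus vehicle-treated controls following compound exposure; the mutations affect DNA damage repair.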
Assay [6] can be described thus: NCI Yeast Anticancer Drug Screen. Data for the rad50 strain (AID 155).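 Note: 0% = growth of vehicle-only cultures of the same strain.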 Conditions: S. cerevisiae rad50 strain growth inhibition, active compounds read high. Summed up:
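Inhibition values express reduced yeast growth in compound-treated cultures relative to vehicle-treated controls.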

Where [7] appears, read: at 5.0 µM (retest, dose inferred, filed as 0.5).
Where [8] appears, read: at 50.0 µM (retest, dose inferred, filed as 5.0).

Compounds without any hit were thinned out: in the full panel of roughly 79,000, 15% have a hit. Unmarked numbers belong to inactive results. Active and inactive are the calls of the source. Cut-off read from the data, not from the text of the source: active = growth inhibition above about 70%; inactive = the rest.

For `N#Cc1ccc(C2Oc3ccc(Cl)cc3C=C2[N+](=O)[O-])cc1` (stereo not given), the growth inhibition in assay [1] (setting [7]) was 100% (active); in assay [1] (setting [8]) it was 99% (active); in assay [1] (at 50.0 µM) it was 75.7% (active); in assay [2] (setting [7]) it was 100% (active); in assay [2] (setting [8]), 99% (active); in assay [2] (at 50.0 µM), 91.2% (active). Moreover, the growth inhibition in assay [3] (setting [7]) is 98% (active); in assay [3] (setting [8]) it was 98% (active); in assay [3] (at 50.0 µM), 88.7% (active); in assay [4] (setting [7]), 98% (active); in assay [4] (setting [8]) it was 98% (active); in assay [4] (at 50.0 µM), 75.6% (active). Also, the growth inhibition in assay [5] (setting [7]) was 99% (active); in assay [5] (setting [8]) it was 99% (active); in assay [5] (at 50.0 µM), 83.3% (active).

In the case of `O=C(O)CC/C(=N\Nc1ccccc1)C(=O)O`, the growth inhibition in assay [1] (setting [7]) is -2%; in assay [1] (setting [8]), 90% (active); in assay [1] (at 50.0 µM), 98% (active); in assay [2] (setting [7]) it was -8%; in assay [2] (setting [8]), 84% (active); in assay [2] (at 50.0 µM) it was 97.4% (active). For the same compound, the growth inhibition was 6% in assay [3] (setting [7]); 98% (active) in assay [3] (setting [8]); 97% (active) in assay [3] (at 50.0 µM); 1% in assay [4] (setting [7]); 93% (active) in assay [4] (setting [8]); 97.3% (active) in assay [4] (at 50.0 µM). In addition, the growth inhibition was 5% in assay [5] (setting [7]), 93% (active) in assay [5] (setting [8]) and 97% (active) in assay [5] (at 50.0 µM).

Take `C/C(=N\NC(=S)N1CCC(C)CC1)c1cccc2cccnc12`: the growth inhibition in assay [1] (setting [7]) was -9%; in assay [1] (setting [8]), 98% (active); in assay [1] (at 50.0 µM), -6.1%; in assay [2] (setting [7]), 0%; in assay [2] (setting [8]) it was 98% (active); in assay [2] (at 50.0 µM), 83.2% (active). The growth inhibition in assay [3] (setting [7]) is -10%; in assay [3] (setting [8]) it was 98% (active); in assay [3] (at 50.0 µM), 14.2%; in assay [4] (setting [7]), 2%; in assay [4] (setting [8]) it was 98% (active); in assay [4] (at 50.0 µM), 6.05%. Moreover, the growth inhibition was -8% in assay [5] (setting [7]), 99% (active) in assay [5] (setting [8]) and 6.35% in assay [5] (at 50.0 µM).

Turning to `CSc1cccc(N2C(=O)C=CC2=O)c1`, the growth inhibition was 42% in assay [6] (setting [7]); 52% in assay [6] (setting [8]); 91.5% (active) in assay [6] (at 50.0 µM); 100% (active) in assay [2] (setting [7]); 100% (active) in assay [2] (setting [8]); 94% (active) in assay [2] (at 50.0 µM). For the same compound, the growth inhibition in assay [3] (setting [7]) was 69%; in assay [3] (setting [8]) it was 100% (active); in assay [3] (at 50.0 µM), 91.5% (active); in assay [4] (setting [7]), 100% (active); in assay [4] (setting [8]) it was 100% (active); in assay [4] (at 50.0 µM), 92.7% (active). Also, the growth inhibition in assay [5] (setting [7]) is 34%; in assay [5] (setting [8]), 45%; in assay [5] (at 50.0 µM), 92.5% (active).

Turning to `C/C(=N/NC(=S)NCc1ccccc1)c1ncccn1`, the growth inhibition in assay [6] (setting [7]) was -6%; in assay [6] (setting [8]), 98% (active); in assay [6] (at 50.0 µM), 98.8% (active); in assay [1] (setting [7]) it was 14%; in assay [1] (setting [8]), 98% (active); in assay [1] (at 50.0 µM), 98.9% (active). For the same compound, the growth inhibition was 7% in assay [3] (setting [7]); 98% (active) in assay [3] (setting [8]); 97.8% (active) in assay [3] (at 50.0 µM); -23% in assay [4] (setting [7]); 98% (active) in assay [4] (setting [8]); 98.5% (active) in assay [4] (at 50.0 µM). Moreover, the growth inhibition in assay [5] (setting [7]) was 3%; in assay [5] (setting [8]), 98% (active); in assay [5] (at 50.0 µM), 98.9% (active).

With `CC(=O)OCC1OC(N2CCc3cc([N+](=O)[O-])ccc32)C(OC(C)=O)C(OC(C)=O)C1OC(C)=O` (stereo not given), the growth inhibition was 2% in assay [6] (setting [7]); -4% in assay [6] (setting [8]); -15.4% in assay [6] (at 50.0 µM); 3% in assay [2] (setting [7]); 23% in assay [2] (setting [8]); -9.2% in assay [2] (at 50.0 µM). The growth inhibition in assay [3] (setting [7]) was 7%; in assay [3] (setting [8]) it was -3%; in assay [3] (at 50.0 µM) it was 41.9%; in assay [4] (setting [7]) it was 3%; in assay [4] (setting [8]), 1%; in assay [4] (at 50.0 µM), -3.25%. The growth inhibition in assay [5] (setting [7]) was 11%; in assay [5] (setting [8]), 18%; in assay [5] (at 50.0 µM), -16.8%.
